Experimental data reported in PubChem BioAssay (NCI).
Values joined by “and” are separate entries in the source; they are usually repeats but may differ in a detail not shown here. Identical values can stand only once. The panel holds about 83,000 compounds, 20% with a hit somewhere; the sample as a whole holds those more often.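 Each cell line was grown in a 96-well plate and treated with one concentration of compound for 48 hours. Values below 10 were considered active.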 Active and inactive are the calls of the source.

Columns and labels:
Experiment in all cases: NCI-60 one-dose screen, 48 h (100 = growth as untreated, 0 = no growth, -100 = all killed)
SR leukemia = test system: SR leukemia
RPMI-8226 leukemia = test system: RPMI-8226 leukemia
OVCAR-8 ovarian = test system: OVCAR-8 ovarian
OVCAR-5 ovarian = test system: OVCAR-5 ovarian
OVCAR-4 ovarian = test system: OVCAR-4 ovarian
SK-OV-3 ovarian = test system: SK-OV-3 ovarian
IGROV1 ovarian = test system: IGROV1 ovarian
OVCAR-3 ovarian = test system: OVCAR-3 ovarian
HS 578T breast = test system: HS 578T breast
T-47D breast = test system: T-47D breast
BT-549 breast = test system: BT-549 breast
MDA-MB-435 melanoma = test system: MDA-MB-435 melanoma
SW-620 colon = test system: SW-620 colon
MCF7 breast = test system: MCF7 breast
HCT-116 colon = test system: HCT-116 colon
HCC-2998 colon = test system: HCC-2998 colon
KM12 colon = test system: KM12 colon
NCI/ADR-RES ovarian = details: 10 µM

Measured: growth

CC(=O)O[C@H]1C(=O)[C@@]2(C)[C@H]([C@H](OC(=O)c3ccccc3)[C@]3(O)C[C@H](OC(=O)[C@H](O)[C@@H](NC(=O)c4ccccc4)c4ccccc4)C(C)=C1C3(C)C)[C@]1(OC(C)=O)CO[C@@H]1C[C@@H]2O
2.94% (active) and 10.9% (inactive): KM12 colon; 10 µM
inactive: SR leukemia; 0.01 µM 19.1% | RPMI-8226 leukemia; 2.5 µM 11.4% | OVCAR-8 ovarian; 5 µM 11.6% | OVCAR-8 ovarian; 10 µM 18.4% | OVCAR-5 ovarian; 0.01 µM 20.6% | OVCAR-5 ovarian; 5 µM 10.8% | OVCAR-5 ovarian; 10 µM 41.8% and 13.7% | OVCAR-4 ovarian; 0.01 µM 64.7% | OVCAR-4 ovarian; 2.5 µM 56.9% | OVCAR-4 ovarian; 5 µM 61.3% | SK-OV-3 ovarian; 0.01 µM 52% | SK-OV-3 ovarian; 2.5 µM 10.2% | SK-OV-3 ovarian; 5 µM 16.2% | SK-OV-3 ovarian; 10 µM 42.9% and 12.8% | IGROV1 ovarian; 0.01 µM 39% | IGROV1 ovarian; 2.5 µM 32.2% | IGROV1 ovarian; 5 µM 35.2% | T-47D breast; 0.01 µM 35.5% | T-47D breast; 2.5 µM 27.9% | T-47D breast; 5 µM 32.5% | T-47D breast; 10 µM 48.7% and 32.3% | SW-620 colon; 0.01 µM 24.4% | SW-620 colon; 2.5 µM 38.5% | SW-620 colon; 5 µM 50.3% | SW-620 colon; 10 µM 53.7% and 53.5% | MCF7 breast; 2.5 µM 14.3% | MCF7 breast; 5 µM 15.4% | MCF7 breast; 10 µM 15.4% and 15.3% | KM12 colon; 0.01 µM 10.6%
-13% (active) and 57.6% (inactive): OVCAR-4 ovarian; 10 µM
-24.8% (active) and 39.1% (inactive): IGROV1 ovarian; 10 µM
-2.72% (active) and 12.2% (inactive): SR leukemia; 10 µM
active: SR leukemia; 2.5 µM 7.15% | SR leukemia; 5 µM 9.15% | RPMI-8226 leukemia; 0.01 µM -10.5% | RPMI-8226 leukemia; 5 µM 1.39% | RPMI-8226 leukemia; 10 µM -42.3% and 8.81% | OVCAR-8 ovarian; 2.5 µM 4.98% | OVCAR-5 ovarian; 2.5 µM 9.17% | OVCAR-3 ovarian; 0.01 µM -6.94% | OVCAR-3 ovarian; 2.5 µM -5.62% | OVCAR-3 ovarian; 5 µM -2.89% | OVCAR-3 ovarian; 10 µM 0.613% and 0.903% | HS 578T breast; 0.01 µM -47.1% | HS 578T breast; 2.5 µM -18.5% | HS 578T breast; 5 µM -14.2% | HS 578T breast; 10 µM -14.9% and 2.62% | BT-549 breast; 0.01 µM -1.3% | BT-549 breast; 10 µM 6.6% | MDA-MB-435 melanoma; 0.01 µM -84.7% | MDA-MB-435 melanoma; 2.5 µM -41.9% | MDA-MB-435 melanoma; 5 µM -19.9% | MDA-MB-435 melanoma; 10 µM -4.97% and -14.7% | MCF7 breast; 0.01 µM 8.89% | HCT-116 colon; 0.01 µM 6.56% | HCT-116 colon; 2.5 µM 2.87% | HCT-116 colon; 5 µM 6.48% | HCC-2998 colon; 0.01 µM -65.6% | HCC-2998 colon; 2.5 µM -10.3% | HCC-2998 colon; 5 µM 0.255% | HCC-2998 colon; 10 µM -3.97% and -21.4% | KM12 colon; 2.5 µM 1.85% | KM12 colon; 5 µM 4.45%
11.9% (inactive) and 8.9% (active): HCT-116 colon; 10 µM

O=S(=O)(c1cc(Cl)ccc1O)c1cc(Cl)ccc1O
inactive: SR leukemia; 10 µM 84.6% | RPMI-8226 leukemia; 10 µM 51.2% | OVCAR-8 ovarian; 10 µM 83.7% | OVCAR-5 ovarian; 10 µM 116% | OVCAR-4 ovarian; 10 µM 85.3% | SK-OV-3 ovarian; 10 µM 78.4% | IGROV1 ovarian; 10 µM 83.5% | OVCAR-3 ovarian; 10 µM 78% | HS 578T breast; 10 µM 65.6% | T-47D breast; 10 µM 67% | MDA-MB-435 melanoma; 10 µM 93.4% | SW-620 colon; 10 µM 86.3% | MCF7 breast; 10 µM 92.9% | HCT-116 colon; 10 µM 77.1% | HCC-2998 colon; 10 µM 99.5% | KM12 colon; 10 µM 98.1%

COc1ccc(C(C#N)=C2C=CC(=NO)C=C2)cc1
inactive: SR leukemia; 10 µM 49.8% | RPMI-8226 leukemia; 10 µM 22% | OVCAR-8 ovarian; 10 µM 80.3% | OVCAR-5 ovarian; 10 µM 137% | OVCAR-4 ovarian; 10 µM 91.7% | SK-OV-3 ovarian; 10 µM 114% | IGROV1 ovarian; 10 µM 60.9% | OVCAR-3 ovarian; 10 µM 87.3% | HS 578T breast; 10 µM 99.6% | BT-549 breast; 10 µM 106% | MDA-MB-435 melanoma; 10 µM 23.2% | SW-620 colon; 10 µM 12.1% | MCF7 breast; 10 µM 14.1% | HCC-2998 colon; 10 µM 105%
active: T-47D breast; 10 µM 1.56% | HCT-116 colon; 10 µM -37.2% | KM12 colon; 10 µM -24.7%

O=c1[nH]cc(/C=N\Nc2ccccc2)c(=O)[nH]1
inactive: SR leukemia; 10 µM 65.1% | RPMI-8226 leukemia; 10 µM 76.5% | OVCAR-8 ovarian; 10 µM 46.7% | OVCAR-5 ovarian; 10 µM 68.4% | OVCAR-4 ovarian; 10 µM 84.4% | SK-OV-3 ovarian; 10 µM 62.2% | IGROV1 ovarian; 10 µM 53.9% | OVCAR-3 ovarian; 10 µM 81.2% | HS 578T breast; 10 µM 81.7% | NCI/ADR-RES ovarian 56.4% | T-47D breast; 10 µM 42.4% | BT-549 breast; 10 µM 82.5% | MDA-MB-435 melanoma; 10 µM 42.5% | SW-620 colon; 10 µM 46.6% | MCF7 breast; 10 µM 56.1% | HCT-116 colon; 10 µM 57% | HCC-2998 colon; 10 µM 76.9% | KM12 colon; 10 µM 37.9%

O=C1c2ccccc2CCC1(Br)Br
active: SR leukemia; 10 µM 0.0746% | RPMI-8226 leukemia; 10 µM 1.08% | OVCAR-4 ovarian; 10 µM -27.5% | OVCAR-3 ovarian; 10 µM -69.6% | T-47D breast; 10 µM -23.8% | BT-549 breast; 10 µM -31.9% | MDA-MB-435 melanoma; 10 µM 3.86% | SW-620 colon; 10 µM -45.5% | HCT-116 colon; 10 µM -90%
inactive: OVCAR-8 ovarian; 10 µM 38.6% | OVCAR-5 ovarian; 10 µM 25.8% | SK-OV-3 ovarian; 10 µM 95% | IGROV1 ovarian; 10 µM 88.4% | HS 578T breast; 10 µM 69.4% | MCF7 breast; 10 µM 21.6% | HCC-2998 colon; 10 µM 77.2% | KM12 colon; 10 µM 87.2%

N#CC(=C1C=CC(=NO)C=C1)c1ccccc1
inactive: OVCAR-4 ovarian; 10 µM 14.4% | SK-OV-3 ovarian; 10 µM 37.8% | IGROV1 ovarian; 10 µM 24.5% | HCC-2998 colon; 10 µM 90.6%
active: SR leukemia; 10 µM -17.5% | RPMI-8226 leukemia; 10 µM -13% | OVCAR-8 ovarian; 10 µM 2.63% | OVCAR-5 ovarian; 10 µM -10.1% | OVCAR-3 ovarian; 10 µM -26.8% | HS 578T breast; 10 µM -18.3% | T-47D breast; 10 µM -8.58% | BT-549 breast; 10 µM -7.31% | MDA-MB-435 melanoma; 10 µM -20.7% | SW-620 colon; 10 µM 1.65% | MCF7 breast; 10 µM 8.32% | HCT-116 colon; 10 µM -47.8% | KM12 colon; 10 µM -57%
